According to the supplement of paper PMC3334620:
The full ranking holds about 33,000 sequences; the median of “E-score (-0.5 to 0.5)” is about -0.0059, and the highest 2% start at about 0.26. For the sample, the highest values were picked, then their nearest neighbours and some sequences at random.

Target: T1, Cin5 (UniProt P40917)
T1 sequence: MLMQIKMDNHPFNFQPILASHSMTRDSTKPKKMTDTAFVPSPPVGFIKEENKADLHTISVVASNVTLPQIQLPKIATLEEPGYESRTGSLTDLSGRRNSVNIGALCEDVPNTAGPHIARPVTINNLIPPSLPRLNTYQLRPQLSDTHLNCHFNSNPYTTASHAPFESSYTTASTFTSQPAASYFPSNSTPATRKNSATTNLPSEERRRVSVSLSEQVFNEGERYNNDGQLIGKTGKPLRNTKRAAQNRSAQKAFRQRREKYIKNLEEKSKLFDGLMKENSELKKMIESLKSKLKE
Assay: PBM E-score (8-mer binding enrichment) (E-score (-0.5 to 0.5)); higher = stronger / more preferred TF binding
Details: protein concentration: 100 nM; construct: GST-full length
Procedure, shortened: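 Masliner-normalised scans of fluorescent anti-GST signal were the basis for scoring. That signal came from GST-tagged yeast transcription factors applied at about 100-200 nM to double-stranded universal all-10-mer Agilent arrays on fresh or once-stripped slides. Each ungapped eight-base word, pooled with its reverse complement, received an E-score from the Universal PBM Analysis Suite.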

Row | Sequence | PBM E-score
1 | ATTTCTCA | 0.0803
2 | AACTATAA | 0.195
3 | AATACTAT | 0.214
4 | CTAGTAAA | 0.165
5 | GTCAGCGA | -0.0481
6 | AGTAAGTA | 0.227
7 | AGCTGTTC | -0.0725
8 | ATTATACA | 0.123
9 | CAAAGAAA | 0.0585
10 | GTATCCAC | -0.00124
11 | AGGATCCA | -0.0524
12 | ATAATCAA | 0.227
13 | GGATTACA | 0.19
14 | ATGATGTC | 0.233
15 | ACTCAGAC | -0.0116
16 | CATCCCGA | 0.0504
17 | GGCTTACA | 0.332
18 | CACTTACA | 0.127
19 | TCTGCACA | -0.00335
20 | GAAATGAA | 0.275
21 | GAGCGGAC | -0.251
22 | GAATGGAA | 0.181
23 | CCATATGA | -0.0136
24 | TAATATCA | 0.26
25 | CAAGCGCA | 0.323

Row | Sequence | PBM E-score
26 | ATTACCAA | 0.27
27 | AATGTAAC | 0.117
28 | CAAATATG | 0.117
29 | CCCCTCGA | 0.0859
30 | GACCAGTC | -0.195
31 | GCGTCCAC | -0.283
32 | CAGCTTAG | 0.0588
33 | GGTAAGTA | -0.00023
34 | AATCGTCG | 0.14
35 | CTTACGTC | 0.196
36 | ACTGCCCC | -0.125
37 | AGGAGCCG | -0.317
38 | TATTAATA | 0.297
39 | ATTACATC | 0.31
40 | CACGTCGC | -0.119
41 | CTGATCGA | -0.179
42 | CATGGTAA | 0.0768
43 | GTATCATA | 0.274
44 | CAATTATA | 0.126
45 | AGTAATAC | 0.2
46 | AGATGATA | 0.212
47 | AGATAACT | 0.159
48 | ATTGCTGA | 0.115
49 | ACCAGGGG | -0.265
50 | CAGTATTA | 0.294

Row | Sequence | PBM E-score
51 | CCATATTA | 0.169
52 | GTACAGCA | -0.134
53 | GCTTACCA | 0.381
54 | ATAATCGC | 0.187
55 | AAGGCACC | -0.0903
56 | GCGCAGAC | -0.178
57 | TACGTATA | 0.167
58 | ATAATATC | 0.221
59 | CTATAAAC | -0.00307
60 | CTGGGACC | -0.316
61 | AGACGTCA | -0.00622
62 | GCATATTA | 0.246
63 | ACAGACAC | -0.0499
64 | CAAGCAGA | 0.0983
65 | AGAAGCGC | 0.0405
66 | TCGATTAA | 0.267
67 | AACTATAC | 0.0815
68 | AGGACCCG | -0.169
69 | AATGGTAA | 0.233
70 | ATAAGCGA | 0.267
71 | AAAGGCGG | -0.104
72 | AAATAAAT | 0.246
73 | AATTTAGT | 0.284
74 | AATACTGG | 0.129
75 | CCCCCTTA | -0.342

Row | Sequence | PBM E-score
76 | ACTAAACC | -0.0367
77 | GATGCTTA | 0.0868
78 | CTGCCAAA | -0.065
79 | ACAATAAA | 0.162
80 | AGCAGAGA | 0.0498
81 | ATTAGCTA | 0.3
82 | AACCCATA | 0.29
83 | ATGCTTTC | 0.155
84 | ATATGATG | 0.158
85 | AAATAATA | 0.313
86 | ATGTCAGC | 0.272
87 | ATATACAC | 0.134
88 | GGACCTAA | -0.0416
89 | ATTACAGG | 0.244
90 | ATTACGTC | 0.371
91 | CTTAGTAC | 0.0461
92 | CATATTAA | 0.275
93 | CAAGCAAG | -0.103
94 | TCGGCCGA | 0.0246
95 | ATACCATG | 0.0359
96 | CTTATCTC | 0.0536
97 | TACCCATA | 0.0256
98 | ACTTTGAG | -0.126
99 | ACTCATCT | 0.156
100 | AAGAGAAA | -0.0461

Row | Sequence | PBM E-score
101 | CGGCTTAG | -0.0489
102 | CGTATTAG | 0.109
103 | ACATCATG | 0.0711
104 | GGAAGATA | 0.13
105 | ACGATTAA | 0.0274
106 | GAATCAAA | 0.142
107 | GAAGAACA | 0.215
108 | CTCACGCA | 0.274
109 | AAAAGGGA | -0.1
110 | CCTGCAAG | -0.215
111 | CTATTATA | 0.142
112 | CCTTCCAG | -0.127
113 | GCACCACA | -0.122
114 | GCACCTAA | -0.0501
115 | AACTAATA | 0.378
116 | CTGCCCAG | -0.249
117 | GTGGCTAA | 0.181
118 | TAAGATTA | 0.274
119 | GATCAACA | -0.0699
120 | ATTTTGTA | 0.286
121 | GTAGAACA | -0.165
122 | AACGCACT | -0.037
123 | ATTAGATA | 0.301
124 | AACTTTTC | 0.0286
125 | CACATAAC | -0.00529

Row | Sequence | PBM E-score
126 | ATAGACGC | 0.122
127 | ACTTTTAA | 0.0259
128 | CCTAATAC | 0.113
129 | GATCCCTA | -0.0517
130 | ATAAGCAG | 0.33
131 | AGATATGA | 0.272
132 | ATTATCCC | 0.151
133 | CCGGTAGG | -0.163
134 | CTGTAGCA | -0.13
135 | AAAGATAC | 0.186
136 | CTACTAAA | -0.0525
137 | CATGACAA | 0.0097
138 | CGGCTTAA | 0.19
139 | GCGTAACC | 0.0286
140 | CGACTTGA | -0.0696
141 | CGGAACAC | 0.177
142 | AGGGCCCC | -0.322
143 | AAACAAAA | 0.137
144 | ACAATCGA | 0.0876
145 | GCCAAGGA | -0.199
146 | CTTTTGTA | 0.205
147 | ACTAAGAT | 0.2
148 | AAAAATTA | 0.227
149 | AAGTAGAG | -0.126
150 | ACGTATTG | 0.0396

Row | Sequence | PBM E-score
151 | GATGCAAC | -0.0342
152 | CCTTCATA | 0.0109
153 | ATCTAATA | 0.19
154 | AGCGTAAT | 0.13
155 | AGGCAGAC | -0.247
156 | GGACACCC | -0.226
157 | AACACTGT | -0.0444
158 | ACGTATTA | 0.298
159 | AATTATGT | 0.304
160 | GAGTATCA | -0.0396
161 | GGTTACGA | 0.0792
162 | CGATATTA | 0.355
163 | GGCTGAGA | -0.0327
164 | GCCGCGAA | -0.133
165 | CCTGAAAA | -0.101
166 | ATTTGTTC | 0.307
167 | CAGCGTAA | 0.0543
168 | ACATAAGT | 0.195
169 | ACTTTACG | 0.119
170 | ATATATAG | 0.26
171 | AAATAATT | 0.301
172 | CGCGGTAC | -0.0212
173 | ATACAACC | 0.0923
174 | TAAATATA | 0.261
175 | ACAATGTG | 0.0255
